# Screening data as filed in PubChem.
# BL2 CD40 inh – CD40 pathway inhibition in BL2 cells; AID 1053188; actives 0.94% (n = 83,000); BL2 NF-kB luciferase reporter, CD40L-induced, 4 h; inhibition, % at 10 µM;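 active means mean inhibition of at least 50% with a set share of replicates also reaching that level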;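 further: 0% = neutral control wells and 100% = IKK inhibitor VII at 50 µM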
# An asterisk follows results filed as active; ! = a repeat was not active; [ ] = another dose, or the depositor's remark. Only a selection was taken, and hits are over-represented in it overall.
SMILES,BL2 CD40 inh
O=C(CCC1CCCCC1)Nc1cc(Cl)ccc1N1CCOCC1,15
CC(=O)Nc1ccc2c(c1)Cc1cc(N3C(=O)C=CC3=O)ccc1-2,97*
CO[C@@H](CN(C)Cc1cc(F)ccc1F)[C@H](C)CN(C(=O)Nc1ccc(C(F)(F)F)cc1)[C@H](C)CO,-9[25 µM]
CCCC(=O)NC1=C(Cl)C(=O)c2ccccc2C1=O,107*
CCCNC(=O)N1[C@H](CO)[C@H](c2ccc(-c3ccc(C#N)cc3)cc2)[C@@H]1CNC,14[25 µM]
N#CCC(=O)Nc1ccc(C(=O)OCC(=O)c2ccc3c(c2)OCO3)cc1,-63
C[C@@H]1CN([C@@H](C)CO)C(=O)c2c(c3ccccc3n2C)-c2ccccc2CO[C@@H]1CN(C)S(=O)(=O)c1ccc([N+](=O)[O-])cc1,31[25 µM]
O=C(NCCCN1CCOCC1)[C@H]1[C@H](CO)[C@H]2Cn3c(ccc(C4=CCCCC4)c3=O)[C@@H]1N2,-10[25 µM]
CC(=O)c1cnc(-c2ccccn2)s1,-9
N#C[C@@H]1[C@H](c2ccc(C#CC3CCCC3)cc2)[C@@H](CO)N1C(=O)c1cccc(F)c1,66*
O=[N+]([O-])c1ccc(O)c(Nc2ncnc3ccccc23)c1,0
COc1ccc(-n2ncc3c2CC(C)(C)CC3NC(=O)CCn2nc(C)cc2C)cc1 (centres undefined),-1
COC(=O)C[C@](O)(CCCC(C)(C)O)C(=O)O[C@@H]1C(OC)=C[C@]23CCCN2CCc2cc4c(cc2[C@H]13)OCO4,92*[25 µM]
CNS(=O)(=O)c1cccc(C(=O)OCC(=O)c2ccc3c(c2)OCCO3)c1,25
Cc1cc(C)c2c(N)c(C(=O)NC3CC3)sc2n1,-5
c1cncc(-c2nnc(SCc3cccc4ccccc34)o2)c1,22
CN1CCN(c2ccccc2NC(=O)c2ccc(-c3cccc([N+](=O)[O-])c3)o2)CC1,-11
C[C@@H]1CN([C@H](C)CO)C(=O)c2c(c3ccccc3n2C)-c2ccccc2CO[C@@H]1CN(C)Cc1cccc(C(F)(F)F)c1,37[25 µM]
COc1c(C(=O)Nc2ccc(Cc3ccncc3)cc2)ccc2ccccc12,-25
C[C@H]1CN([C@@H](C)CO)C(=O)c2cccc(NC(=O)CCCCCC(=O)Nc3ccccc3N)c2O[C@H]1CN(C)Cc1ccc(Cl)c(Cl)c1,-29[25 µM]
NC(=O)CC1Nc2cccc3cccc(c23)NC1=O (centres undefined),6
C[C@@H]1CCCCO[C@H](CN(C)Cc2ccc3c(c2)OCO3)[C@@H](C)CN([C@H](C)CO)C(=O)c2cc(NS(=O)(=O)c3cn(C)cn3)ccc2O1,-13[25 µM]
C/C=C/c1ccc([C@@H]2[C@@H](CN(CC)C(=O)CC)N(C(=O)C3CCC3)[C@H]2CO)cc1,-1[25 µM]
C[C@@H]1CN([C@H](C)CO)C(=O)c2c(c3ccccc3n2C)-c2ccccc2CO[C@H]1CN(C)S(=O)(=O)c1ccccc1,19
Cc1cc(NC(=O)CSc2nnc(-c3ccccc3F)n2C)no1,0
SMILES,BL2 CD40 inh
Cc1nc2ccc(C(=O)NCCCn3ccnc3)cn2c1N(C)CC1CCCCC1,9
CCCNC(=O)C1(C)CCCN(C(=O)/C=C/c2ccccc2)C1 (centres undefined),2
CCC(=O)N1C[C@@H](O)COC[C@H]2O[C@@H](CC(=O)NCc3ccc(Oc4ccccc4)cc3)CC[C@@H]21,1[25 µM]
CCOC(=O)c1c(NCCN(C)C)c2ccccc2[nH]c1=O,9
CC(=O)Oc1c2occc2cc2ccc(=O)oc12,-26
CCOC(=O)C1CCN(C2CCN(Cc3nc(-c4ccccc4)no3)CC2)CC1,4
COc1ccc(-c2ccc3c(c2)[C@H]2[C@H](CCN2C(=O)C2CCOCC2)[C@@H](CO)N3C)cc1,-5[25 µM]
CCOc1ccc(OCc2cccc(C(=O)N3CCOCC3)c2)cc1,90*
CCCC(CCC(=O)Nc1ccc(S(N)(=O)=O)cc1)C(=O)O (centres undefined),4
Cc1ccc(O)c(N=Nc2ccccc2)n1,55*[25 µM]
CC(C)c1ccc(NC(=O)CSc2nc(=O)n(CCCN3CCOCC3)c3c2CCC3)cc1,-4
O=C(Nc1ccc(F)cc1)N1CCCCN2[C@@H](CO)[C@@H](c3ccc(C#Cc4ccccc4)cc3)[C@@H]2C1,63*
Cc1ccc(S(=O)(=O)N[C@@H](Cc2ccccc2)C(=O)CCl)cc1,39*
Nc1c(C(=O)N2CCCC2)sc2nc3c(cc12)CCCCCC3,-97
CCC(=O)N1C[C@@H](C)[C@H](OC)CN(C)C(=O)c2ccc(NC(=O)CC(F)(F)F)cc2OC[C@H]1C,-1[25 µM]
Cc1c(C(=O)OC2CCCC2C)[nH]c2c1C(=O)CCC2 (centres undefined),-57
O=C(CSc1nc2ccccc2n1Cc1ccc(Cl)cc1)N/N=C/c1ccccc1C(=O)O,8
CC(=O)Nc1ccc2oc(-c3ccccc3)nc2c1,-2
O=C(Oc1cccc2cccnc12)c1cccc([N+](=O)[O-])c1,4
O=C(O)CCSc1nc2ccccc2s1,14
COc1cccc(CNC(=O)CN2C(=O)c3ccccc3S2(=O)=O)c1,-7
O=C(CCl)N=c1sccn1Cc1ccc(Cl)cc1Cl,89*
CC1CC(C)(C)Nc2ccc(N=O)cc21 (centres undefined),23
c1ccc(-c2noc(-c3ccco3)n2)nc1,-71
CC1=NN(C(=O)c2ccncc2)C(=O)C1N=Nc1ccc2ccccc2c1 (centres undefined),-51
SMILES,BL2 CD40 inh
O=C(Nc1ccc(C(F)(F)F)cc1)Nc1ccc2c(c1)[C@H]1C[C@@H](CC(=O)N3CCc4ccccc4C3)O[C@@H](CO)[C@H]1O2,65*[25 µM]
CCCC(=O)Nc1cc2c(cc1C(C)=O)OCCO2,15
O=S(=O)(Nc1ccc(S(=O)(=O)Nc2ncccn2)cc1)c1ccccc1,1
CCCCC(C)Sc1nc2c([nH]1)c(=S)n(C)c(=O)n2C (centres undefined),-37
Cc1ccccc1S(=O)(=O)N1[C@@H]2CNC[C@H]1C2c1ccc(/C=C/c2ccccc2)cc1 (some centres undefined),51*!
O=[N+]([O-])c1cccc(/C=C/c2ccccn2)c1,-58
Oc1ccc(Cc2ccccc2)c2cccnc12,83*
N#Cc1c(-c2ccco2)cc(-c2cccnc2)nc1N,2
COC(=O)C1=NNC(C(=O)c2ccco2)C1c1ccccc1 (centres undefined),4
O=C(CSc1n[nH]c(-c2ccccc2F)n1)Nc1cc(F)ccc1F,1
CC(C)[C@H](NC(=O)NCCc1ccccc1)C(=O)O,2
CO[C@@H](CN(C)S(=O)(=O)c1ccc(Cl)cc1)[C@@H](C)CN(Cc1ccccc1Cl)[C@H](C)CO,2
C[C@H](CO)N1C[C@H](C)[C@H](CN(C)S(=O)(=O)c2ccccc2)OCc2ccccc2-c2c(n(C)c3ccccc23)C1=O,6
COc1cc(NC(=O)c2ccc(-c3c(C)noc3C)c3ccoc23)cc(OC)c1OC,2
CN(Cc1cccs1)S(=O)(=O)c1ccc(Cl)cc1F,-12
CCN1CCc2c(sc(NC(=O)C3CCCCC3)c2C(=O)OC)C1,-10
N#Cc1cccc(-c2ccc(C3[C@@H]4CN(S(=O)(=O)c5ccccc5)C[C@H]3N4)cc2)c1 (some centres undefined),-5
COc1cccc(S(=O)(=O)N(C)C[C@@H]2OCc3ccccc3-c3c(n(C)c4ccccc34)C(=O)N([C@H](C)CO)C[C@H]2C)c1,64*[25 µM]
Cc1nc(-c2cccc(NS(=O)(=O)c3cccc4ccccc34)c2)cs1,-2
Cc1cc(C(=O)N2CCN(c3ncccn3)CC2)c(C)o1,-6
Cc1ccc(-c2c(C#N)c(N)nc3c2CCCC3)o1,5
c1ccc2c(N3CCCC3)nc(-c3ccncc3)nc2c1,19
